Assay results taken from PubChem BioAssay AID1159580 (chemical genetic matrix, 2015).
Screen size: about 5,500 compounds; about 2,000 (36%) were called active. About 18% were inconclusive and are not listed. Rule as the data show it: active = normalized growth mostly below about 0.91 (no sharp cut-off); inconclusive = no clear call, values can overlap the other calls; inactive = mostly above about 0.92. The list shows a part of the results.

Experiment: chemical genetic growth profiling, strain panel (AID 1159580);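 also: tested at 20 µM; growth read once vehicle control cultures reached saturation at 30 °C; 1 = growth at the plate median or of vehicle wells; lower values mean less growth of the strain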
Settings: growth OD

Measured: normalized growth

O=C1c2ccccc2C(=O)c2ccccc21
inactive: S. cerevisiae deletion strains, locus YJR075W, strain HOC1, active compounds read low 0.956 | S. cerevisiae deletion strains, locus YKL009W, strain mrt4, active compounds read low 0.933 | S. cerevisiae deletion strains, locus YKL068W, active compounds read low 0.986 | S. cerevisiae deletion strains, locus YKL085W, strain MDH1 (second series), active compounds read low 0.97 | S. cerevisiae deletion strains, locus YKL085W, strain MDH1, active compounds read low 0.97 | S. cerevisiae deletion strains, locus YKL160W, strain elf1, active compounds read low 0.986 | S. cerevisiae deletion strains, locus YKL190W, strain CNB1, active compounds read low 0.98 | S. cerevisiae deletion strains, locus YKR001C, strain vps1, active compounds read low 0.972 | S. cerevisiae deletion strains, locus YKR026C, strain gcn3, active compounds read low 1 | S. cerevisiae deletion strains, locus YKR091W, strain srl3, active compounds read low 1 | S. cerevisiae deletion strains, locus YLL001W, strain dnm1, active compounds read low 1.01 | S. cerevisiae deletion strains, locus YLL026W, active compounds read low 0.993 | S. cerevisiae deletion strains, locus YLL041C, strain sdh2, active compounds read low 0.993 | S. cerevisiae deletion strains, locus YLR027C, strain aat2, active compounds read low 0.999 | S. cerevisiae deletion strains, locus YLR039C, strain RIC1, active compounds read low 0.765 | S. cerevisiae deletion strains, locus YLR058C, strain SHM2, active compounds read low 0.988 | S. cerevisiae deletion strains, locus YLR102C, strain apc9, active compounds read low 0.989 | S. cerevisiae deletion strains, locus YLR113W, strain HOG1, active compounds read low 1.1 | S. cerevisiae deletion strains, locus YLR221C, strain rsa3, active compounds read low 0.969 | S. cerevisiae deletion strains, locus YLR258W, strain gsy2, active compounds read low 0.993 | S. cerevisiae deletion strains, locus YLR262C, strain YPT6 (second series), active compounds read low 0.96 | S. cerevisiae deletion strains, locus YLR262C, strain YPT6, active compounds read low 0.71 | S. cerevisiae deletion strains, locus YLR268W, strain sec22, active compounds read low 0.974 | S. cerevisiae deletion strains, locus YLR320W, strain mms22, active compounds read low 0.903 | S. cerevisiae deletion strains, locus YLR330W, strain CHS5, active compounds read low 0.993 | S. cerevisiae deletion strains, locus YLR342W, strain FKS1 (second series), active compounds read low 0.938 | S. cerevisiae deletion strains, locus YLR342W, strain FKS1, active compounds read low 1.01 | S. cerevisiae deletion strains, locus YLR357W, strain rsc2, active compounds read low 0.976 | S. cerevisiae deletion strains, locus YLR370C, strain arc18, active compounds read low 0.994 | S. cerevisiae deletion strains, locus YLR371W, strain rom2, active compounds read low 0.975 | S. cerevisiae deletion strains, locus YLR384C, strain iki3, active compounds read low 0.994 | S. cerevisiae deletion strains, locus YLR418C, strain cdc73, active compounds read low 1.01 | S. cerevisiae deletion strains, locus YML016C, strain PPZ1, active compounds read low 0.992 | S. cerevisiae deletion strains, locus YML032C, strain rad52, active compounds read low 0.976 | S. cerevisiae deletion strains, locus YML120C, strain ndi1, active compounds read low 1.01 | S. cerevisiae deletion strains, locus YML124C, strain tub3, active compounds read low 0.989 | S. cerevisiae deletion strains, locus YMR058W, strain fet3, active compounds read low 0.948 | S. cerevisiae deletion strains, locus YMR078C, strain ctf18, active compounds read low 0.995 | S. cerevisiae deletion strains, locus YMR125W, strain sto1, active compounds read low 1.08 | S. cerevisiae deletion strains, locus YMR129W, active compounds read low 0.996 | S. cerevisiae deletion strains, locus YMR205C, strain PFK2, active compounds read low 1.03 | S. cerevisiae deletion strains, locus YMR223W, strain ubp8, active compounds read low 0.963 | S. cerevisiae deletion strains, locus YMR231W, strain pep5, active compounds read low 0.998 | S. cerevisiae deletion strains, locus YMR263W, strain SAP30, active compounds read low 0.97 | S. cerevisiae deletion strains, locus YMR307W, strain GAS1, active compounds read low 0.804 | S. cerevisiae deletion strains, locus YNL067W, strain RPL9B, active compounds read low 0.964 | S. cerevisiae deletion strains, locus YNL071W, strain lat1, active compounds read low 0.955 | S. cerevisiae deletion strains, locus YNL128W, strain TEP1, active compounds read low 0.946 | S. cerevisiae deletion strains, locus YNL153C, strain GIM3, active compounds read low 1 | S. cerevisiae deletion strains, locus YNL183C, strain NPR1, active compounds read low 0.961 | S. cerevisiae deletion strains, locus YNL209W, strain ssb2, active compounds read low 0.978 | S. cerevisiae deletion strains, locus YNL233W, strain BNI4, active compounds read low 0.995 | S. cerevisiae deletion strains, locus YNL250W, strain rad50, active compounds read low 0.974 | S. cerevisiae deletion strains, locus YNL271C, strain bni1, active compounds read low 0.978 | S. cerevisiae deletion strains, locus YNL298W, strain CLA4, active compounds read low 0.975 | S. cerevisiae deletion strains, locus YNL307C, strain MCK1, active compounds read low 0.971 | S. cerevisiae deletion strains, locus YNL322C, strain KRE1 (second series), active compounds read low 1.03 | S. cerevisiae deletion strains, locus YNL322C, strain KRE1, active compounds read low 0.987 | S. cerevisiae deletion strains, locus YNR049C, strain mso1, active compounds read low 0.995 | S. cerevisiae deletion strains, locus YNR052C, strain pop2, active compounds read low 0.99 | S. cerevisiae deletion strains, locus YOL006C, strain TOP1, active compounds read low 0.97 | S. cerevisiae deletion strains, locus YOL012C, strain htz1 0.796 | S. cerevisiae deletion strains, locus YOL147C, strain pex11, active compounds read low 1.01 | S. cerevisiae deletion strains, locus YOR001W, strain rrp6, active compounds read low 0.991 | S. cerevisiae deletion strains, locus YOR061W, strain CKA2, active compounds read low 0.988 | S. cerevisiae deletion strains, locus YOR069W, strain VPS5, active compounds read low 1.01 | S. cerevisiae deletion strains, locus YOR070C, strain gyp1, active compounds read low 0.996 | S. cerevisiae deletion strains, locus YOR080W, strain dia2, active compounds read low 1.01 | S. cerevisiae deletion strains, locus YOR083W, strain WHI5, active compounds read low 0.963 | S. cerevisiae deletion strains, locus YOR106W, strain vam3, active compounds read low 0.945 | S. cerevisiae deletion strains, locus YOR136W, strain idh2, active compounds read low 0.985 | S. cerevisiae deletion strains, locus YOR144C, strain elg1, active compounds read low 0.992 | S. cerevisiae deletion strains, locus YOR184W, strain ser1, active compounds read low 0.942 | S. cerevisiae deletion strains, locus YOR231W, strain MKK1, active compounds read low 1.02 | S. cerevisiae deletion strains, locus YOR265W, strain rbl2, active compounds read low 0.993 | S. cerevisiae deletion strains, locus YOR270C, strain vph1, active compounds read low 0.804 | S. cerevisiae deletion strains, locus YOR290C, strain snf2, active compounds read low 0.973 | S. cerevisiae deletion strains, locus YOR316C, strain cot1, active compounds read low 0.996 | S. cerevisiae deletion strains, locus YPL051W, strain arl3, active compounds read low 0.926 | S. cerevisiae deletion strains, locus YPL055C, strain LGE1, active compounds read low 0.9 | S. cerevisiae deletion strains, locus YPL078C, strain atp4, active compounds read low 0.96 | S. cerevisiae deletion strains, locus YPL106C, strain sse1, active compounds read low 0.954 | S. cerevisiae deletion strains, locus YPL240C, strain hsp82, active compounds read low 0.995 | S. cerevisiae deletion strains, locus YPL241C, strain CIN2, active compounds read low 0.953 | S. cerevisiae deletion strains, locus YPL256C, strain CLN2, active compounds read low 1.08 | S. cerevisiae deletion strains, locus YPR119W, strain clb2, active compounds read low 0.996 | S. cerevisiae deletion strains, locus YPR141C, strain kar3, active compounds read low 0.99 | S. cerevisiae deletion strains, locus YPR163C, strain tif3, active compounds read low 0.996 | S. cerevisiae deletion strains, locus YPR167C, strain met16, active compounds read low 1 | S. cerevisiae deletion strains, strain wtn01, active compounds read low 0.988 | S. cerevisiae strains, strain wild type, active compounds read low 0.995
active: S. cerevisiae deletion strains, locus YNL248C, strain rpa49, active compounds read low 0.837
